{"source": "PubChem BioAssay AID1508600", "about": "(Functional Genomics Laboratory (NCATS/FGL), 2020)", "note": "Screen size: about 53,000 sequences; about 3,700 (7%) were called active. This excerpt belongs to a sample that is enriched for actives. Unmarked numbers belong to inactive results.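 The calls were made as follows: active = gene knockdowns whose robust z-score for IL-1 alpha signal is at least 2 or at most -2, so actives lie on both sides; inactive = the rest.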"}
{"assay": "Components of the Cytosolic LPS Sensing Pathway: Gene Identification via Genome-wide siRNA Screen", "settings": "RAW264.7 macrophages, IL-1a HTRF, actives lie on both sides, screened at 100 nM (by protocol), cells primed 5 h with Pam3CSK4 first", "text": "Non-canonical inflammasome activation by cytosolic LPS is a critical component of the host response to Gram-negative bacterial infection, however we lack a comprehensive understanding of the cellular processes that control this pathway. Here we describe a genome-wide siRNA screen to identify genes regulating the mouse macrophage IL-1 alpha response to cytosolic LPS.\nRAW264.7 cells were maintained in complete DMEM media, comprising DMEM with 4.5 g/L glucose, 10% FBS (Gemini Bio-Products, West Sacramento, CA), 2 mM Glutamine (Lonza) and 20 mM HEPES (Lonza), hereafter complete DMEM.\nThe RNAi screen was conducted in 384-well format using the Ambion Silencer Mouse Genome siRNA Library (#4391425), which consists of three unique, nonoverlapping, nonpooled siRNAs for each of 17,000 gene targets. siRNA reagents ([…]) were stamped into 384-well white flat-bottom microplates (Corning, 3570) using a Velocity11 VPrep liquid handling system (Agilent) integrated into a BioCel robotic platform (Agilent) in columns 1-22, leaving columns 23-24 empty for negative (Ambion, Negative control #1) and positive (mouse Casp4) controls, respectively. The median value of each plate's negative control column was used to normalize sample wells, and the positive control was used to assess transfection efficiency and assay performance.\nLipofectamine RNAiMAX Transfection Reagent ([…]; Invitrogen) was added in […] serum-free, antibiotic-free media to plate wells using a Thermo Scientific Matrix WellMate and Microplate Stacker. Plates were incubated for 45 min at room temperature to allow for the sufficient formation of siRNA-lipid complexes. Cells were seeded at a density of 1x10^4 cells per well in 20 microL media containing 20% (vol/vol) FBS without antibiotics. The final concentration of siRNA in each well was 100 nM. Cells were cultured for 48h at 37 degrees C in 5% CO2 before addition of […] of TLR ligand Pam3CSK4 for 5 hours. The medium was then removed, replaced with […] growth media and cell were transfected with […] of LipidA and TransIT-TKO (Mirus) for 24 hour. At the end of the LipidA treatment, […] of supernatant was transferred to a 384 Greiner Bio-one non-binding low volume plate and […] of IL-1a HTRF reagent (Cisbio, 62MIL1APEH) was added and incubated at room temperature overnight. The plates were read on an EnVision plate reader (PerkinElmer). Cell viability was measured by adding 20ul Cell Titer Glo to the original plate and running a luminescence read on the EnVision. The quantified IL-1a signal for each siRNA gene-targeted well was divided by the median of the negative control wells and multiplied by 100 to achieve a negative control normalized value for each well/siRNA. This normalized value was then used to generate a robust z-score by first taking the log of each value and then by subtracting the median and dividing by the […]."}
{"sequence": "GCACCAGCUCUAAUUCAGATT against Herpud2", "z-score": 1.48}
{"sequence": "GGAUUCUUGGAGCUCAUUATT against Stag3", "z-score": "-2.46 (active)"}
{"sequence": "CGUACAACACGGAAACCUATT against Paqr5", "z-score": -0.448}
{"sequence": "CCAUUGGAGGAUAAGUUUUTT against Mtm1", "z-score": -0.0988}
{"sequence": "GCACAAAUGGGAAUACGACTT against Klhl36", "z-score": -0.94}
{"sequence": "GGCAGAUUGAUAAAAUUCATT against Stag1", "z-score": -0.223}
{"sequence": "GGCAUUGAACAAGAAAGAATT against Mef2c", "z-score": -0.94}
{"sequence": "CGGUUAGACAGUGCACCAATT against Dnm1", "z-score": 0.4}
{"sequence": "GUCCCACUGUCCAGUUACATT against Gm9946", "z-score": -0.565}
{"sequence": "GGUUGAUGGGAAAACAAUATT against Rab11a", "z-score": -0.6}
{"sequence": "CCUAGUGUGUUAAUUGUAATT against Ric1", "z-score": -1.28}
{"sequence": "GCAAGGUCAAUCAAUCGUATT against Taar1", "z-score": 0.548}
{"sequence": "GCCACGACCAUUCAGACUCTT against Lrrc42", "z-score": 1.27}
{"sequence": "GCCCAGAAAUAUAAUCAAATT against Bub1", "z-score": "2.17 (active)"}
{"sequence": "GGGUACCUCGUGGUACAUUTT against Rapgef3", "z-score": 0.352}
{"sequence": "GGCCAAUCAAGAUAGCCACTT against Dnajc1", "z-score": 1.12}
{"sequence": "GGACAGCUCUCUUUAGUCUTT against Erf", "z-score": -1.78}
{"sequence": "GCCAACGCAGCAAAAGCUCTT against Rsrp1", "z-score": 0.0495}
{"sequence": "GCCCUACCUUACCUGAUACTT against Rab17", "z-score": "2.03 (active)"}
{"sequence": "GGUUCAGAAGUUUGGGAGATT against Mrpl48", "z-score": 0.615}
{"sequence": "CCAAUGUUGGCAUUAUGUUTT against Fah", "z-score": -0.354}
{"sequence": "GGAAAGAGCAAACAGUUCCTT against Il1f6", "z-score": "-2.09 (active)"}
{"sequence": "CGAUUUAAAGUAGUAGUGGTT against Dusp28", "z-score": -1.13}
{"sequence": "GCUUAUGAGACUCAUUUAATT against Oser1", "z-score": 0.554}
{"sequence": "GGAUGACUUGAUUAUCUUUTT against Adrm1", "z-score": 0.603}
{"sequence": "GGUGCAGAGAAGAACAAGATT against Inpp1", "z-score": -0.993}
{"sequence": "GCAACUGGCUGAACUCUCATT against Gsdmc2", "z-score": "3.91 (active)"}
{"sequence": "GGUGAUCAAUCCUCUAAUATT against Eid2", "z-score": "2.61 (active)"}
{"sequence": "GGAUGAAACUAUUCAGCACTT against Chml", "z-score": -0.635}
{"sequence": "GGACGACAGUGCAAAGCAUTT against Usb1", "z-score": "-2.33 (active)"}
{"sequence": "GGCUGUUUUUACCCUACUUTT against Vmn1r72", "z-score": -0.441}
{"sequence": "GGAAAAAAUACCAGAAACATT against Klre1", "z-score": "-2.68 (active)"}
{"sequence": "GCGGCUCAAACUCAUUUUGTT against Gm4841", "z-score": 1.21}
{"sequence": "GGCUGUUUCCAAAAAGAAGTT against H1f5", "z-score": -1.14}
{"sequence": "CCCUCUACACUAUACCACATT against Olfr347", "z-score": -0.498}
{"sequence": "GGUCCCUGUGAACAAGCUGTT against Serpinf1", "z-score": 1.12}
{"sequence": "GCAUGUUUAGAACUAGCUCTT against Zfp87", "z-score": 0.76}
{"sequence": "GGCAUUUUUCGGAUUGACATT against Mmp27", "z-score": -0.807}
{"sequence": "GGGAAGAUGUGAUGUCUUUTT against Rab29", "z-score": -0.556}
{"sequence": "GGUGUUGAACAAAUUAACUTT against Pprc1", "z-score": 0.508}
{"sequence": "CGUAGCACUUCUUCUCUUATT against Dync1li2", "z-score": 0.484}
{"sequence": "GGAGGGACAUGGAGAUUACTT against Ptpn18", "z-score": "3.15 (active)"}
{"sequence": "GGGAUUUUAUCAUACAAACTT against Ppil4", "z-score": 0.774}
{"sequence": "GCGGGUAUGAUGGUACCUUTT against Pomt2", "z-score": 1.39}
{"sequence": "GGCAAGUUUGCUAUAACCUTT against Jmy", "z-score": "-2.57 (active)"}
{"sequence": "GGCCACUUGCCUAUUGUGATT against Anxa6", "z-score": -0.343}
{"sequence": "CCAAGCAUAUGUGGUUGUUTT against Gpbp1l1", "z-score": "-2.01 (active)"}
{"sequence": "GGCGAUAGUGUCUAAGAAATT against Cfap298", "z-score": -0.0112}
{"sequence": "GGCUCACAUUGUAACUUAGTT against Krtap5-2", "z-score": 1.41}
{"sequence": "GGCACUUUUGAUUUCAGAUTT against Nrd1", "z-score": "3.52 (active)"}
{"sequence": "GCAUACCUAGGAAAAAACUTT against Ednra", "z-score": 0.524}
{"sequence": "GCCAGAGGAUAACCUAUCGTT against Dsg4", "z-score": -0.254}
{"sequence": "GGAAAAAGAGGCCUCAAAGTT against Nek5", "z-score": 1.46}
{"sequence": "GGUGAUUUCGGGUAACGAGTT against Ddr1", "z-score": "-2.17 (active)"}
